Records with an inconclusive call do not appear. Entries that show only a call come without a potency. Active and inactive are the calls of the source. Calls follow the shape of the dose curve; as a rule, active = well fitted cell-killing curve with a large enough effect; inconclusive = small, poorly fitted or top-dose-only effect; inactive = no such curve, though single readings can be large or run the other way.
Potency is read from the fitted curve at half-maximal effect.

A short description of this test: qHTS of pediatric cancer cell lines to identify multiple opportunities for drug repurposing: Primary screen for LAN-5 cells (AID 1347100). To be noted: LAN-5 neuroblastoma viability, CellTiter-Glo luminescence, 48 h; series mostly up to 46 µM. An excerpt: Drug repurposing or repositioning has been offered as a strategy for drug development in oncology programs. This approach has special potential for childhood cancers and other rare or orphan diseases, where the expected return on new drug development has been a disincentive to pharmaceuticals.
In this project we exploit the poly-pharmacology of drugs to discover new indications via phenotypic screening of a panel of 19 well-characterized cell lines derived from solid tumors seen in children and adolescents. The goal is to identify approved drugs with previously unrecognized anticancer properties that has the potential to reveal new mechanisms and biological processes involved in carcinogenesis or drug resistance. We employed a titration-based paradigm (quantitative high-throughput screening or qHTS), where all compounds were tested at multiple concentrations for their effect on cell viability. Concentration-response curves (CRCs) were derived directly from the primary screen, and both potency and efficacy values were used to identify compounds with robust bioactivity profiles. We screened the NIH Chemical Genomics Center (NCGC) Pharmaceutical Collection (NPC) and Mechanism Interrogation Plate (MIPE) small molecule collections of approved and investigational compounds against these cell lines; and measured metabolically active cells after 48 hours of compound treatment as a proxy for cell viability.
Assay Submitter: Nathalia J. Martinez, National Center for Advancing Translational Sciences, National Institutes of Health, Rockville, MD, USA; email: natalia.martinez@nih.gov
[1] Shen, M et al. Quantitative high-throughput phenotypic screening of pediatric cancer cell lines identifies multiple opportunities for drug repurposing. Oncotarget 2017 Dec 19;9(4):4758-4772. PMID 29435139.
The cells were obtained from University of North Carolina (UNC), Pediatric Preclinical Testing Program (PPT), and Coriell Institute (CI).
qHTS cell viability assay:
Cells were assayed in growth media at a density of 500-1,000 cells/well. Five microliters of cells were dispensed into 1,536-well, white, solid-bottom, TC-treated plates (Greiner Bio One) using a multidrop dispenser and incubated at 37 degrees C, 5% CO2, under a humidified atmosphere for 5 hours. Twenty-three nanoliters of compounds and controls (neutral control DMSO or positive control bortezomib at final concentration of 2.3 µM) were subsequently transferred by Kalypsys pintool. For primary screens, the MIPE collection was tested at 11-point dilutions (final concentrations range from 0.78 nM to 46 µM) and the NPC collection at 8-point dilutions (final concentrations range from 0.59 nM to 46 µM). Compounds tested in follow-up screens were assayed at 11-point dilutions. Cells were incubated for 48 hours, followed by addition of 3 µL of CellTiter-Glo (Promega). After a 15 min incubation at room temperature, samples were analyzed for luminescence intensity using a ViewLux High-throughput CCD imager equipped with clear filters.
On to `COc1cc(O)c2c(c1)C(=O)c1cc(C)cc(O)c1C2=O`, for which the Potency result was “inactive”.
As to `O=C(CCN1CCN(C(=O)OCc2cc(Cl)cc(Cl)c2)CC1)c1ccc2[nH]c(=O)oc2c1`, the Potency result is “inactive”.
To `COC(=O)N[C@H](C(=O)N1CCC[C@@H]1c1ncc(-c2ccc(-c3ccc(-c4cnc([C@@H]5CCCN5C(=O)[C@@H](NC(=O)OC)C(C)C)[nH]4)cc3)cc2)[nH]1)C(C)C` belongs 26.4 µM (active).
The result for `CCOC(=O)C1=C(N)Oc2ccc(Br)cc2C1C(C#N)C(=O)OCC` (stereo not given) reads 16.6 µM (active); that for `OC[C@@H](O)[C@H](O)[C@H](O)[C@@H](O)CO`, “inactive”; that for `Cc1ccc(F)c(NC(=O)Nc2ccc(-c3cccc4[nH]nc(N)c34)cc2)c1`, 20.9 µM (active).
For `CN(C)CCC(c1ccccc1)c1ccccn1` (stereo not given), the Potency entry is “inactive”.
With `CC(C)(C)c1cc(C(=O)O)c(NC(=O)Nc2ccc3[nH]ncc3c2)s1`, the Potency result was “inactive”.
Regarding `O=C(O)c1ccccc1C(=O)Nc1ccc(-c2ccccc2)cc1`, the Potency result was “inactive”.
For the molecule `O=c1ccn([C@@H]2O[C@H](CO)[C@H](O)[C@H]2O)c(=O)[nH]1`, the Potency result was “inactive”.
As to `Cn1cc(C=C2C(=O)Nc3cccnc32)c2ccccc21`, the Potency result was “inactive”.
For `Oc1ccc(C2=Cc3ccc(O)cc3OC2)cc1`, the Potency is 2.35 µM (active).
For the molecule `CCCNC(=O)NS(=O)(=O)c1ccc(Cl)cc1`, the Potency result is “inactive”.
As for `O=C(NC1CCOCC1)c1ccc(-c2cc(-c3cn[nH]c3-c3ccccn3)ccn2)cc1`, the Potency result is “inactive”.
Regarding `CC[C@@]1(O)C[C@H](O[C@H]2C[C@H](N(C)C)[C@H](O[C@H]3C[C@H](O)[C@H](O[C@H]4CCC(=O)[C@H](C)O4)[C@H](C)O3)[C@H](C)O2)c2c(cc3c(c2O)C(=O)c2c(O)cccc2C3=O)[C@@H]1C(=O)OC`, the Potency is 2.35 µM (active).
To `COc1ccccc1N1CCN(CCCNc2cc(=O)n(C)c(=O)n2C)CC1` belongs “inactive”.
As for `NC(CO)(CO)CCc1ccc(Sc2cccc(OCc3ccccc3)c2)cc1Cl`, the Potency is 4.18 µM (active).
The result for `O=C(O)Cc1cccc2ccccc12` reads “inactive”; that for `Cc1nnc(C(C)C)n1C1C[C@H]2CC[C@@H](C1)N2CC[C@H](NC(=O)C1CCC(F)(F)CC1)c1ccccc1` (stereo not given in full), “inactive”.
The result for `C[C@]12CC[C@@H]3c4ccc(O)cc4C[C@@H](CCCCCCCCCS(=O)CCCC(F)(F)C(F)(F)F)[C@H]3[C@H]1CC[C@H]2O` (stereo not given in full) reads “inactive”.
In the case of `COC1CCC(N(C(=O)C2CCC(C)CC2)c2cc(C3=CCCCC3)sc2C(=O)O)CC1` (stereo not given), the Potency result was “inactive”.
Take `CC(C)(C)Cn1c(N)nc2ccc(-c3[nH]c(C(C)(C)C)nc3-c3ccc(F)cc3)nc21`: the Potency entry was “inactive”.
As to `O=C(CCc1ccc(O)cc1)c1c(O)cc(O)cc1O[C@@H]1O[C@H](CO)[C@H](O)[C@H](O)[C@H]1O`, the Potency entry was “inactive”.
In the case of `CC(C)C(=O)Oc1ccc(CO)cc1[C@H](CCN(C(C)C)C(C)C)c1ccccc1`, the Potency result was “inactive”.
To `C[N+](C)(C)CCCCCC[N+](C)(C)C` belongs “inactive”; to `CC[C@]1(O)C[C@@H]2CN(CCc3c([nH]c4ccccc34)[C@@](C(=O)OC)(c3cc4c(cc3OC)N(C=O)[C@@H]3C45CCN4CC=C[C@](CC)([C@H]45)[C@@H](OC(C)=O)[C@]3(O)C(=O)OC)C2)C1` (stereo not given in full), “inactive”.
To `O=C1NC(=O)C(=Cc2ccc(-c3ccc(F)cc3)o2)S1` belongs “inactive”.
The result for `COC(=O)C1=CO[C@@H](O)[C@@H]2C(CO)=CC[C@@H]12` reads 20.9 µM (active); that for `Nc1ncnc2c1ncn2[C@@H]1O[C@@H](CO)[C@H](O)[C@H]1O`, “inactive”; that for `COc1cc(N2CCC(N3CCN(C)CC3)CC2)ccc1Nc1ncc(Cl)c(Nc2ccccc2S(=O)(=O)C(C)C)n1`, 0.001 µM (active).
`CN1CCN(CCOc2cc(OC3CCOCC3)c3c(Nc4c(Cl)ccc5c4OCO5)ncnc3c2)CC1`: the Potency is 18.7 µM (active).
With `O=C(Nc1cc(Cl)cc2c1[nH]c1cnccc12)c1cccnc1`, the Potency entry was “inactive”.
To `CO[C@@H](C(=O)N1Cc2[nH]nc(NC(=O)c3ccc(N4CCN(C)CC4)cc3)c2C1)c1ccccc1` belongs 0.0372 µM (active).
Consider `NCCS`, for which the Potency result was “inactive”.
The result for `CCc1ccc(C=C2SC(=S)NC2=O)cc1` reads “inactive”; that for `CC(=O)N(C)C1(c2ccccc2)CCN(CCC[C@]2(c3ccc(Cl)c(Cl)c3)CCCN(C(=O)c3ccccc3)C2)CC1`, 23.5 µM (active); that for `CNC(=O)c1ccc2cc(C3(O)CCn4cncc43)ccc2c1` (stereo not given), “inactive”.
The result for `C[C@H](NC(=O)c1sccc1OCc1ccc(Cl)cc1)c1ccccc1` reads “inactive”.
To `Cc1ccccc1C(C(=O)NC1CCCCC1)N(C(=O)Cn1ccnc1C)c1cccc(F)c1` (stereo not given) belongs “inactive”; to `CC(C)n1nc(-c2ccc3oc(N)nc3c2)c2c(N)ncnc21`, 18.7 µM (active).

(Values after PubChem BioAssay (NCATS).)
